# Active and inactive are the calls of the source.
# Columns and labels:
# Albumin (Bos taurus) = Albumin (Bos taurus) (UniProt P02769); assay: bovine serum albumin binders on microarray, profiling panel, artefact control for SMM control protein annotation, biochemical, small-molecule microarray, Alexa647 label, 635/667 nm fluorescence (AID 1118); settings: BSA-A647 binding, fluorescence 635 nm, higher = more signal;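 also: score merges 667 nm emission intensity and signal-to-noise per printed compound spot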
# Sequence of Albumin (Bos taurus) (P02769 whole entry, looked up): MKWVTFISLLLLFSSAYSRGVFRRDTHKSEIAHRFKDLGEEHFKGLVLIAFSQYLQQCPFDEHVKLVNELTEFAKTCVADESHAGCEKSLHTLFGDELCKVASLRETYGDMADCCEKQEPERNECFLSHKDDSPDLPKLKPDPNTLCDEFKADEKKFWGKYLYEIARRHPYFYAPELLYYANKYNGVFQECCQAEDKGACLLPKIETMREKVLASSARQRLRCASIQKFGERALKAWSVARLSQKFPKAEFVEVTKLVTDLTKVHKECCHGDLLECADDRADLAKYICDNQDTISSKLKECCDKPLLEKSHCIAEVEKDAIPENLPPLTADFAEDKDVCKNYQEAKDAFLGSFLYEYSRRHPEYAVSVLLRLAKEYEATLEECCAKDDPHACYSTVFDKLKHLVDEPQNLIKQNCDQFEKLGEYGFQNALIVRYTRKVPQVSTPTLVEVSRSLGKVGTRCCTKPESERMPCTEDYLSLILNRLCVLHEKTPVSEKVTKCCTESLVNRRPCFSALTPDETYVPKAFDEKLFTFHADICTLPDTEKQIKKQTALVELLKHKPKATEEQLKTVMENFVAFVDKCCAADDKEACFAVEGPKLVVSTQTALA
# [1] = small-molecule microarray binders of probe aXIP, primary screen, biochemical, NeuroSMM set, 635/667 nm fluorescence (AID 1119); settings: higher = more signal, called active from +8 up or from −8 down;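 also: probe is the protein aXip251-270 applied at 1 µg/mL to compound-printed slides; binding of probe to printed compounds measured as 667 nm fluorescence plus signal to noise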
# [2] = small-molecule binders of probe aNOTCH3, primary screen, biochemical, small-molecule microarray, 635/667 nm fluorescence (AID 1120); settings: higher = more signal;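 also: probe is a biotin-tagged antibody raised against NOTCH3 rather than NOTCH3 protein; score merges spot fluorescence near 667 nm with spot signal to noise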
# [3] = small-molecule binders of probe aNOTCH2, primary screen, biochemical, small-molecule microarray, 635/667 nm fluorescence (AID 1121); settings: higher = more signal;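 also: score merges feature fluorescence read at 667 nm with its signal to noise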
# [4] = target: Carbonic anhydrase 2 (Homo sapiens) (UniProt P00918); assay: CAII small-molecule binders, profiling panel, biochemical, small-molecule microarray, Alexa647-labelled CAII (AID 1122); settings: CAII-A647 binding fluorescence, higher = more signal
# [5] = COS7 lysate on small-molecule microarray, probe aHis, 635 nm (AID 1123); settings: COS7 cell lysate, fluorescence, higher = more signal;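 also: z-score combines 667nm fluorescence intensity with signal-to-noise per printed compound spot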
# [6] = compound binding in COS7 lysate, probe aLAP1, primary screen, cell lysate, small-molecule microarray (AID 1124); settings: probe aLAP1, fluorescence, higher = more signal;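 also: lysate comes from COS7 cells expressing LAP1 and is applied at 0.3 µg/mL; score merges spot fluorescence near 667 nm with signal-to-noise over triplicate slides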
# Sam68 (KHDRBS1) = assay: Sam68 small-molecule binders, primary screen, biochemical, small-molecule microarray, 635 nm fluorescence (AID 1125); settings: small-molecule microarray binding, higher = more signal;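 also: score merges 667 nm channel intensity with signal to noise over triplicate slides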
# [7] = system: Chordin-like protein 2 (CHRDL2); assay: CHRDL2 small-molecule binders, primary screen, biochemical, small-molecule microarray, 635 nm fluorescence (AID 1126); settings: small-molecule microarray binding, fluorescence 635 nm; higher = more signal;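 also: printed compound slides probed with Chrdl2 protein at 4 µg/mL for 1 h at 4 C; score merges 667 nm emission intensity with signal to noise over three replicate slides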
# [8] = target: Concanavalin-A (Canavalia ensiformis) (UniProt P02866); assay: ConA small-molecule binders, primary screen, artefact control for SMM control protein annotation, biochemical, small-molecule microarray, Alexa647 label, 635 nm (AID 1127); settings: ConA-A647 binding fluorescence, higher = more signal;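 also: z combines 667 nm emission intensity with signal-to-noise across three replicate slides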
# Sequence of Concanavalin-A (Canavalia ensiformis) (P02866 whole entry, looked up): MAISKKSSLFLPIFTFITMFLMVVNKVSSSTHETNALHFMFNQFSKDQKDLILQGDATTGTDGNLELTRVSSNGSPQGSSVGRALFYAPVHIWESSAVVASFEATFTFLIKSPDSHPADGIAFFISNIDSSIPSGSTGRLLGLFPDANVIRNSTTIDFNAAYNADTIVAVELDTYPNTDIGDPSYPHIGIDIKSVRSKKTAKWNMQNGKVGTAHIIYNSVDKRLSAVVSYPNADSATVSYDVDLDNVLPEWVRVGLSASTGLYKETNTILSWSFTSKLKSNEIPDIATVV
# [9] = anti-His antibody binders, primary screen, artefact control for SMM control protein annotation, biochemical, small-molecule microarray, 635 nm fluorescence (AID 1128); settings: anti-His Alexa647 antibody binding, higher = more signal;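 also: score merges feature fluorescence with signal-to-noise for each printed compound spot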
# [10] = system: Human papillomavirus type 1a E7 protein (residues 1-88); assay: HPV1a E7 small-molecule binders, primary screen, biochemical, small-molecule microarray, residues 1-88, 635 nm (AID 1129); settings: small-molecule microarray binding, fluorescence 635 nm; higher = more signal
# [11] = target: Focal adhesion kinase 1 (Homo sapiens) (UniProt Q05397); assay: small-molecule microarray binders of FAK, primary screen, biochemical, 635/667 nm fluorescence, BSA, DTT (AID 1130); settings: PTK2 binding, 635 nm fluorescence, higher = more signal;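 also: composite of spot emission at 667 nm and signal to noise over triplicate slides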
# Sequence of Focal adhesion kinase 1 (Homo sapiens) (Q05397 whole entry, looked up): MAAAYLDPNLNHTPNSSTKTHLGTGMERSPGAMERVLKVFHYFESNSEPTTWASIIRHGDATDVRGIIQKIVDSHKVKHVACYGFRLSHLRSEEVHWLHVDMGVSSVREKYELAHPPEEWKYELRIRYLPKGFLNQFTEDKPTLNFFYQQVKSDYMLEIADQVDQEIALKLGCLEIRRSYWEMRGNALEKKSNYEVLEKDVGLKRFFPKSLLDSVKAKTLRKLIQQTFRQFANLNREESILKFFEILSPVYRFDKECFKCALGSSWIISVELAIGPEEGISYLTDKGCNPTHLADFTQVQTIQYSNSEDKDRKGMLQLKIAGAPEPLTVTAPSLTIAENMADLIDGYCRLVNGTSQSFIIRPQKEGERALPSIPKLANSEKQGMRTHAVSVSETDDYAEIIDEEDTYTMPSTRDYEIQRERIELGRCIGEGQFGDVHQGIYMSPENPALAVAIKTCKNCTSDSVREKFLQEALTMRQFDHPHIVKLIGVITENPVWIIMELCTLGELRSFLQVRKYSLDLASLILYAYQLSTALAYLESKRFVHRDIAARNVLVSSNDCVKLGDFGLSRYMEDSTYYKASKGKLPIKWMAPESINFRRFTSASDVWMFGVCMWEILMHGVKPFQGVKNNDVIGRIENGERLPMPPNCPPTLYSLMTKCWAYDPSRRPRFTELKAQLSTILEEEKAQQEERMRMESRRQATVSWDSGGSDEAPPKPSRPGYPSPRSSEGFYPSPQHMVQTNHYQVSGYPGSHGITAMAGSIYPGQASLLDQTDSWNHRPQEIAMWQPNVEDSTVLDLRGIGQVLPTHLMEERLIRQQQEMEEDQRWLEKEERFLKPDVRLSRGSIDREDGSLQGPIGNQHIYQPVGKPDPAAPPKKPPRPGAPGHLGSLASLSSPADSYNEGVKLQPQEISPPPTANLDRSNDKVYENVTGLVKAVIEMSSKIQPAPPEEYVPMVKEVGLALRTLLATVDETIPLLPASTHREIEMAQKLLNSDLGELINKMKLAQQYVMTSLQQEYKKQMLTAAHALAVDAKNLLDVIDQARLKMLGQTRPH
# [12] = system: Fibrinogen (Alexa647-labelled); assay: fibrinogen binders on compound microarrays, profiling panel, artefact control for SMM control-protein annotation, biochemical, small-molecule microarray, 635/667 nm fluorescence (AID 1131); settings: fibrinogen-A647 binding fluorescence, higher = more signal;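 also: z-score merges 667 nm fluorescence with per-spot signal-to-noise over triplicate slides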
# [13] = target: Follistatin (Homo sapiens) (UniProt P19883); assay: follistatin binders on small-molecule microarrays, primary screen, biochemical, small-molecule microarray, 635/667 nm fluorescence (AID 1132); settings: FST binding, 635 nm fluorescence, higher = more signal
# Sequence of Follistatin (Homo sapiens) (P19883 whole entry, looked up): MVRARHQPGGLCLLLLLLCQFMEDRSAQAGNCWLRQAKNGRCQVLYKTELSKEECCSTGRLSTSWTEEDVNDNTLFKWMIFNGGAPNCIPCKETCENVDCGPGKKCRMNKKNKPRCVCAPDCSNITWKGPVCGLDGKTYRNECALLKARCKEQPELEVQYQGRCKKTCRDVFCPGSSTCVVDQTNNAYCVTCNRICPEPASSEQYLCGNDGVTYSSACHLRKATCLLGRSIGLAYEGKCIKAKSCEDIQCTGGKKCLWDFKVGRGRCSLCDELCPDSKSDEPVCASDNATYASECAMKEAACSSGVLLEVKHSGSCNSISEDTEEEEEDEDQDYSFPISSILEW
# [14] = target: Fibroblast growth factor 2 (Homo sapiens) (UniProt P09038); assay: FGF2 binders on small-molecule microarrays, primary screen, biochemical, small-molecule microarray, 635/667 nm fluorescence (AID 1133); settings: small-molecule microarray binding, FGF2, fluorescence 635/667; higher = more signal
# Sequence of Fibroblast growth factor 2 (Homo sapiens) (P09038 whole entry, looked up): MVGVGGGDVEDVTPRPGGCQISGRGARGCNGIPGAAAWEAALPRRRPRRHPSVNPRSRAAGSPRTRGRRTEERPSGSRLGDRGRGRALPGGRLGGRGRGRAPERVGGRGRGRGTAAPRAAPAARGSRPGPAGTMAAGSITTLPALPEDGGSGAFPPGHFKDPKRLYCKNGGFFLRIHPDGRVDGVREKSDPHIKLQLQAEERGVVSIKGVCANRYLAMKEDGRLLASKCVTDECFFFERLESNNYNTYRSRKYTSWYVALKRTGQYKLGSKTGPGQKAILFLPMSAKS
# [15] = mitochondrial membrane potential change in A549 cells, profiling panel, cell-based, JC-1 fluorescence, basal, 24 h, 100 nL (AID 1138); settings: higher = more signal;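 also: A549 lung adenocarcinoma cells under basal conditions with no added stimulus; test concentration not given here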
# Lefty1 = Lefty1 binders on small-molecule microarrays, primary screen, biochemical, small-molecule microarray, 635/667 nm fluorescence (AID 1139); settings: small-molecule microarray binding, fluorescence 635/667; higher = more signal
# [16] = system: wheat germ agglutinin (Triticum aestivum), Alexa647-labelled; assay: wheat germ agglutinin binders on compound microarrays, profiling panel, artefact control for SMM control-protein annotation, biochemical, small-molecule microarray, 635/667 nm fluorescence (AID 1140); settings: WGA-A647 binding, 635 nm fluorescence, higher = more signal;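 also: score merges 667 nm feature emission with signal to noise over triplicate slides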
# [17] = target: Luciferin 4-monooxygenase (Photinus pyralis) (UniProt P08659); assay: firefly luciferase enzyme inhibitors, primary screen, biochemical, luminescence, purified enzyme, 2006 set (AID 1141); settings: SteadyGlo luminescence, 30 min, higher = more signal, called active from +8 up or from −8 down;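 also: cell-free assay with purified firefly luciferase at 100 ng per well in PBS; test concentration not given here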
# Sequence of Luciferin 4-monooxygenase (Photinus pyralis) (P08659 whole entry, looked up): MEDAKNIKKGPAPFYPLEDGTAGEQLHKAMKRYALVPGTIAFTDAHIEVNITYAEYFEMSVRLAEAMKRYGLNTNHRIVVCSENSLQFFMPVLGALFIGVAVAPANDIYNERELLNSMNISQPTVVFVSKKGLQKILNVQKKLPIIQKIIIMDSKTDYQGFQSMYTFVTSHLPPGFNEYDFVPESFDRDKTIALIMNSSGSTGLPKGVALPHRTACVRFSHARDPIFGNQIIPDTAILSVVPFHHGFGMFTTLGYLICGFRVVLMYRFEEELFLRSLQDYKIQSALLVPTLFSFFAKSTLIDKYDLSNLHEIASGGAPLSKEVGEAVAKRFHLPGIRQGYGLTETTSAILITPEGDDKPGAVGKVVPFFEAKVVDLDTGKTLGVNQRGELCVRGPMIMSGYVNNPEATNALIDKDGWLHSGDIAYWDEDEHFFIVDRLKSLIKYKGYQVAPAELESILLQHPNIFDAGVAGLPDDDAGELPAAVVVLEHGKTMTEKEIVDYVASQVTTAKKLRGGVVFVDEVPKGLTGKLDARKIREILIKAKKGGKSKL
Structure (SMILES),composite z-score (Albumin (Bos taurus)),composite Z-score [1],composite z-score [2],composite z-score [3],composite z-score [4],composite z-score [5],composite z-score [6],composite z-score (Sam68 (KHDRBS1)),composite z-score [7],composite z-score [8],composite z-score [9],composite z-score [10],composite z-score [11],composite z-score [12],composite z-score [13],composite z-score [14],z-score [15],composite z-score (Lefty1),composite z-score [16],z-score [17]
COc1ccc([Si](C)(C)[C@H]2[C@H](CC(=O)N3Cc4ccccc4C[C@H]3CO)O[C@@]3(C(=O)N(Cc4cccc(N5C(=O)COc6ccccc65)c4)c4ccccc43)[C@@H]2C)cc1,-0.534,0.373 (inactive),0.0297,-0.102,0.635,1.97,-0.245,1.02,1.38,1.16,1.57,0.671,0.81,0.585,1.17,1.6,0.388,1.44,0.862,-0.961 (inactive)
O=C1c2ccccc2[C@](Cc2ccccc2I)(C(=O)O)[C@H](c2ccc(CO)cc2)N1Cc1ccccc1Cl,0.953,1.61 (inactive),-0.014,-0.0633,0.608,2.24,1.07,1.3,-0.912,0.944,1.99,1.19,1.04,-0.113,0.0645,-0.354,0.712,0.0911,0.507,-1.28 (inactive)
Cc1ccc(N2C(=O)c3ccccc3[C@](C)(C(=O)NC3CC3)[C@@H]2c2ccc(CO)cc2)nc1,-0.0191,0.186 (inactive),-0.132,-0.0698,0.78,0.529,1.18,-0.501,0.407,-0.816,-0.373,-0.644,-0.0892,-0.777,1.22,0.373,1.13,-0.105,0.618,-1.5 (inactive)
NC(=O)NCC#Cc1ccc2c(c1)[C@]1(C(=O)N2)[C@H](c2ccc(OCCO)cc2)N2[C@H](c3ccccc3)[C@H](c3ccccc3)OC(=O)[C@H]2[C@@H]1C(=O)Nc1nc2ccccc2s1,-0.0355,-0.883 (inactive),-0.132,-0.0629,0.0165,0.966,0.436,-0.112,0.175,0.0806,-0.609,0.123,0.0616,0.0886,0.923,-0.292,-2.17,-0.609,0.244,-2.15 (inactive)
C=CCC(OC(C)=O)[C@@H]1[C@@H](N(Cc2cc3ccccc3o2)C(=O)c2ccc(-c3ccccc3)cc2)c2cc(OCCCO)ccc2N1C(=O)c1ccc(-c2ccccc2)cc1 (stereo not given in full),0.327,-0.474 (inactive),0.061,-0.148,0.301,0.568,0.0482,-0.19,-0.333,-0.395,-0.853,-0.43,0.25,-0.796,0.227,-0.109,2.56,-0.147,-0.316,-1.02 (inactive)
CC(C)C[C@@H]1NC(=O)[C@@]23C(=O)N[C@@H](Cc4ccccc4)C2[C@H](C)[C@@]2(C)O[C@H]2C3/C=C/CC/C=C/CNC(=O)[C@@H](C)NC1=O (stereo not given in full),-1.38,-0.162 (inactive),0.0426,-0.179,-0.515,-0.262,0.0036,0.179,0.906,0.204,-0.764,-0.649,0.138,-0.875,1.23,1.12,-0.168,1.5,-0.578,-0.8 (inactive)
